# High-throughput results deposited in PubChem by National Center for Advancing Translational Sciences (NCATS).
# B2AR arrestin = qHTS assay of beta-arrestin-biased ligands of beta2-adrenergic receptor; Beta-2 adrenergic receptor (Homo sapiens), P07550; beta-arrestin recruitment to beta2AR, cell-based reporter; Potency, µM (titrated, usually from 46.1 µM), without a hit: top-dose activation, usual class: activators; 330,000 tested, 0.02% active;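 further: potency means the concentration at half of the fitted maximal effect; 0% = DMSO controls and full agonism = EC100 isoproterenol or metaproterenol; nearly all actives have a fitted effect of over 65% in size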
# VP16 counter = VP16 counterscreen qHTS for inhibitors of ROR gamma transcriptional activity; Drosophila S2 Gal4-VP16 UAS-luciferase, luminescence, 20 h; AID 2546, 2010; 310,000 tested, 3.5% active; Potency, µM (doses to about 53.6 µM), without a hit: top-dose activity, negative = inhibition, actives largely listed as inhibitors;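 further: Gal4-VP16 expression switched on by copper sulfate through the metallothionein promoter; potency means the concentration at half of the fitted maximal effect; nearly all actives have a fitted effect of over 50% in size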
# RORg inh = qHTS for inhibitors of ROR gamma transcriptional activity | Drosophila S2 Gal4-RORgamma UAS-luciferase reporter, 20 h | Potency, µM (series often up to 53.6 µM), for inactives: at the highest dose activity change, negative = inhibition, hits mostly inhibitors | 310,000 tested, 5.4% active | AID 2551, 2010; further: potency means the concentration at half of the fitted maximal effect; nearly all actives have a fitted effect of over 60% in size
#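 Using a luciferase readout, inhibitors were identified by reduced reporter activity in Drosophila cells coexpressing a copper-inducible Gal4–ROR gamma fusion and UAS-driven Photinus luciferase, incubated 20 hr after 700 uM copper sulfate.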
# TSHR antagonist = Antagonists of the Thyroid Stimulating Hormone Receptor: HTS campaign; Thyrotropin receptor (Homo sapiens), P16473; TSHR-expressing cells, TSH-stimulated cAMP HTRF, 2 h; hits give low values; activity change, negative = inhibition, % at 11.5 µM; 330,000 tested, 0.2% active;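 active means activity change below a set negative limit, meaning inhibition stronger than a set level, cut at about -70% in these data; inconclusive means activity change between two set negative limits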
# Target sequence (P16473 whole entry, looked up): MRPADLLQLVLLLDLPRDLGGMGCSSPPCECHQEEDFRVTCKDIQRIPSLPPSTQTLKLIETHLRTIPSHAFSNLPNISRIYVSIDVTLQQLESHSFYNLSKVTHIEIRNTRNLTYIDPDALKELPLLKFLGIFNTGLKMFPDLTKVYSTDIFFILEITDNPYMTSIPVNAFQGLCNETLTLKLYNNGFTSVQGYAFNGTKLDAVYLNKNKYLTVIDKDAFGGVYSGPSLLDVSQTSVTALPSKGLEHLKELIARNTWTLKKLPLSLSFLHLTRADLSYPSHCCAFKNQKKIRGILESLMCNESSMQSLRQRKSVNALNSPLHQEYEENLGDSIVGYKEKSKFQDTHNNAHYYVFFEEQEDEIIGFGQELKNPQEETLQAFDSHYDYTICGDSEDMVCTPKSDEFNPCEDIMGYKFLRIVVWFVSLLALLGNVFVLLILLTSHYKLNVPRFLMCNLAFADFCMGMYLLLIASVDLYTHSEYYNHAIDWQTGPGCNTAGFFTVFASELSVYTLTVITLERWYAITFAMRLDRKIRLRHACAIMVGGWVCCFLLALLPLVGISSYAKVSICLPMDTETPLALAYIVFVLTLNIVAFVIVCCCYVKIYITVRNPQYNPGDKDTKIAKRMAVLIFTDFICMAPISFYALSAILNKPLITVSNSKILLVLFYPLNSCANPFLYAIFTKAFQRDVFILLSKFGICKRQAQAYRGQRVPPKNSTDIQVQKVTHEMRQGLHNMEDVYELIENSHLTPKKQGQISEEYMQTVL
#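 Antagonism was scored as loss of TSH-driven cAMP in TSHR cells, stimulated with 4nM TSH (EC80) for 2 hours at 37 deg C and detected by homogeneous HTRF competition immunoassay.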
# ELG1 repair inh = qHTS screen for small molecules that inhibit ELG1-dependent DNA repair in human embryonic kidney (HEK293T) cells expressing luciferase-tagged ELG1 | HEK293T ELG1-luciferase reporter, luminescence, 16 h; DNA damage induced by 5-fluorouridine | 330,000 tested, 2.3% active | Potency, µM (top dose mostly 46.1 µM), without a hit: at the highest dose activity change, negative = inhibition, most hits filed as inhibitors; further: potency means the concentration at half of the fitted maximal effect; nearly all actives have a fitted effect of over 55% in size
#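 Cells (2,000 per well) received 5-fluorouridine plus test compound or DMSO and were incubated 16 hr at 37 °C, 5% CO2. Luciferase activity was read by luminescence 30 min after ONE-Glo addition; signal suppression marked inhibition of damage-induced ELG1 function.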
# An asterisk follows results filed as active; ? = inconclusive; · = no result shown; [ ] = another dose, or the depositor's remark. Rows were chosen to be rich in hits. Some 7.5% of all compounds tested hit in one or more screens of this group. Unless noted, the call rests on the fitted dose curve; in most records, active means well fitted curve in the direction sought with a large enough effect; inconclusive means small, poorly fitted or top-dose-only effect, or another doubt; inactive means no such curve, though single readings can be large; an effect the other way counts as inactive or inconclusive. Unless noted, on the % scale 0 is the no-effect control and ±100 the full control effect.
SMILES,B2AR arrestin,VP16 counter,RORg inh,TSHR antagonist,ELG1 repair inh
CC(Nc1ncnc2sccc12)c1ccccc1 (centres undefined),-1%,1.4µM*,?,-39,?
c1ccc(CN2CCC(=NNc3nc4ccccc4[nH]3)CC2)cc1,0%,-25%,22µM*,10,1%
COc1ccc(Cl)cc1NC(=S)N(Cc1ccc(C(=O)O)cc1)Cc1ccc(OC)c(OC)c1,0%,-14%,-2%,-10,0%
CCOc1ccc(-c2[nH]ncc2Oc2ccccc2OCC)c(O)c1,0%,?,10µM*,-1,-22%
CCc1cc2c(=O)n(CCC(C)C)c(=S)[nH]c2s1,-1%,1.4µM*,0.2µM*,-14,?
CCCc1cc(C(=O)N/N=C/c2ccc(CC)s2)c2ccccc2n1,0%,6.3µM*,2.8µM*,12,?
COc1ccccc1Nc1nc(N)nc(CSC(=S)N2CC(C)CC(C)C2)n1 (centres undefined),0%,25µM*,?,28,?
CCn1c(CSCc2ccc(F)cc2)nnc1SCC(=O)N1CCN(c2ccccc2)CC1,0%,-2%,-24%,-17,13µM*
O=C(c1ccco1)N1CCN(C(=S)Nc2ccccc2C(F)(F)F)CC1,-1%,3%,10%,4,21µM*
CN(C)c1ccc(-c2cncnc2NCc2ccccc2)cc1,·,-8%,?,·,·
CO/N=C(/C(=O)N[C@@H]1C(=O)N2C(C(=O)O)=C(CSC(=O)c3ccco3)CSC12)c1csc(N)n1 (some centres undefined),·,-2%,-20%,·,·
CC(=O)Nc1ccc(-c2cn3cc(C)ccc3n2)cc1,0%,?,7.1µM*,1,?
O=C(NCCS(=O)(=O)NCc1ccccc1)c1ccc2c(c1)OCO2,0%,·,·,3,7%
CCOc1cc(/C=C2\CN(CC)C/C(=C\c3ccc(O)c(OCC)c3)C2=O)ccc1O,0%,?,?,-8,?
CC(C)C(=O)Nc1ncc(Cc2cccc(Cl)c2)s1,0%,?,11µM*,-12,2%
COc1ccc(CNC(=S)NCc2ccc(OC(C)C)cc2)cc1,-1%,-22%,?,19,-1%
CC(C)NC(=O)CSc1nc2ccccc2n1CC(=O)N(C(C)C)C(C)C,0%,15%[10 µM],?,3,-1%
O=C(/C=C/c1ccc(Cl)c(Cl)c1)NC1=NCCS1,0%,?,7.9µM*,-4,?
COC(=O)C1=C(C)NC(=O)NC1c1ccc(-c2ccccc2Cl)o1 (centres undefined),0%,-5%,?,40,28%
COc1cc2c(cc1OC)CN(C(=S)Nc1cccc(Cl)c1C)CC2,0%,-15%,?,-3,-9%
COc1ccc(/C(C)=N/NC(=O)CNC(=O)c2ccco2)cc1,-1%,4%,9%,5,2%
COc1ccc(C(=O)C(CCC(CNC(C)(C)C)C(=O)c2ccc(OC)cc2)CNC(C)(C)C)cc1 (centres undefined),-2%,13µM*,?,6,8.2µM*
COCCn1c(C23CC4CC(CC(C4)C2)C3)n[nH]c1=S,-1%,1.1µM*,4µM*,-20,?
Cc1cccc(NC(=O)COC(=O)c2ccccc2-c2nc3ccccc3s2)c1C,0%,1%,50%,46,?
CCc1ccc(/C=C2\SC(=S)N(CCCC(=O)Nc3ccccc3C(=O)O)C2=O)cc1,0%,20µM*,5µM*,-2,11%
SMILES,B2AR arrestin,VP16 counter,RORg inh,TSHR antagonist,ELG1 repair inh
Cc1ccc2c(c1)-c1c(ssc1=S)C(C)(C)N2C(=O)c1ccco1,0%,-2%,23%,-20,?
CCOC(=O)C1=C(COC(=O)/C=C/c2cccc(OC)c2OC)NC(=O)NC1C (centres undefined),3%,·,·,0,?
Cc1cc(C)c(S(=O)(=O)Nc2nccs2)c(C)c1,0%,-6%,-1%,5,5%
COc1ccc(NCC(=O)Nc2ccc(Br)cc2F)c(OC)c1,5%,5%,42%,-8,-15%
COc1cc(/C=C(\C#N)C(N)=O)cc(CSc2nc3ccccc3s2)c1O,·,14µM*,5.6µM*,·,·
Cc1oc(=O)c(NC(=O)c2ccccc2)cc1C(=O)c1ccccc1,5%,13µM*,?,-1,?
Cc1ccc2c(CNCc3ccccc3)cc(=O)oc2c1,0%,-8%,0%,-15,?
COc1ccccc1CCC(=O)Nc1ncc(C)s1,0%,5%,-9%,-10,?
Cc1cccc(N2CCN(C(=S)Nc3ccc4nc(N5CCN(C)CC5)cc(C)c4c3)CC2)c1C,0%,4.5µM*,4.5µM*,4,14%
CNS(=O)(=O)c1cccc(C(=O)OCC(=O)/C=C2/N(C)c3ccccc3C2(C)C)c1,5%,0.4µM*,?,-16,?
CCCCCC(=O)c1cc(CC(C(=O)OC)C(=O)OC)cc2cc(OC)c(OC)cc12,·,2%[10 µM],0%[10 µM],·,·
CCCn1c(=O)c(C)cn2nc(N)nc12,·,4%,2%,-11,·
COc1ccc(C(=O)NC(=S)Nc2cc3oc4ccccc4c3cc2OC)cc1,-1%,8%,?,-1,5%
CCCCC[C@H](O)/C=C/[C@@H]1[C@@H](C/C=C\CCCC(=O)O)[C@H](O)C[C@H]1O,·,-10%,-17%,·,·
COc1cc(OC)c(NC(=S)Nc2cc(Cl)cc(Cl)c2)cc1Cl,0%,?,13µM*,-3,-13%
Cc1cc(C)c(NC(=O)Cn2nnc(C(=O)NCCc3ccccc3)c2N)c(C)c1,0%,-3%,-22%,0,-7%
C=CCOC(=O)C(C#N)c1nc2ccccc2nc1N1CCN(c2ccccc2OCC)CC1 (centres undefined),-1%,-6%,-16%,5,15µM*
CC(C)CNS(=O)(=O)c1ccc(CCC(=O)N2CCN(Cc3ccc4c(c3)OCO4)CC2)cc1,0%,-22%,?,7,9.2µM*
O=C(Nc1ccc(F)cc1F)c1csc(-c2ccccc2)n1,0%,-7%,17%,3,?
C[C@@H]1C(=O)CC2C(C)(C)CCC[C@]2(C)[C@@]1(O)CCc1ccoc1 (some centres undefined),·,-1%,-18%,·,·
COCCCNC(=S)NCCNc1nc2c(C)c(C)ccc2cc1C#N,-1%,?,18µM*,-8,?
CC(=O)c1ccc(NC(=S)N2c3ccccc3CC2C)cc1 (centres undefined),0%,0%,?,-4,-14%
CC(=O)Nc1ccc(Oc2nc(-c3ccccn3)nc3ccccc23)cc1,0%,?,-3%,12,?
COC(=O)CC1C(=O)NCCN1C(=S)NC(=O)c1sc2ccccc2c1Cl (centres undefined),0%,7.1µM*,0.63µM*,-2,7%
COc1ccc(Nc2nc(NCC3CCCO3)c3ccccc3n2)c(OC)c1 (centres undefined),0%,-1%,-9%,-12,13µM*
Oc1c(Cl)cc(Cl)cc1C=Nc1ccccc1N1CCCC1,0%,?,16µM*,12,-18%
